Measurements taken from PubChem BioAssay (EPA / NIEHS).
Activity calls are given as the source filed them. Rule for the calls: active = hit-call score of the fitted dose curve at least 0.9, where 1 is the maximum; inactive = score below 0.9.

Key:
[1] = BSK_hDFCGF_SRB: Viability Assessment in the BioMAP Diversity Plus: hDFCGF Assay (AID 2283061); settings: primary human foreskin fibroblasts;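 note: cells exposed to compound for 24 h before the read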
Method in brief: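 SRB-based viability read on primary human skin fibroblasts at 24 h: TCA fixation, 0.1% dye, 560 nm. Gain or loss of signal is fitted against the DMSO negative control.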

[2] = read-out: TIMP metallopeptidase inhibitor 1 (TIMP1), TIMP1 (gene 7076); test: BSK_hDFCGF_TIMP1: BioMAP Diversity Plus: hDFCGF Assay for TIMP metallopeptidase inhibitor 1 (TIMP1) Biomarker Activity (AID 2283062); settings: primary human foreskin fibroblasts; actives raise or lower the signal
Method in brief: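 Bidirectional curve fitting against DMSO baseline yielded this endpoint, based on ELISA detection of TIMP-1 in primary human foreskin fibroblasts exposed to compound for 24 h.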

[3] = read-out: Monokine induced gamma interferon (MIG), CXCL9 (gene 4283); test: BSK_hDFCGF_MIG: BioMAP Diversity Plus: hDFCGF Assay for Monokine induced gamma interferon (MIG) Biomarker Activity (AID 2283063); settings: primary human foreskin fibroblasts; actives raise or lower the signal
Method in brief: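 Endpoint derived by bidirectional fitting relative to DMSO; MIG quantified via ELISA in primary human foreskin fibroblasts harvested 24 h after dosing.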

[4] = read-out: Matrix Metallopeptidase 1 (MMP1), MMP1 (gene 4312); test: BSK_hDFCGF_MMP1: BioMAP Diversity Plus: hDFCGF Assay for Matrix Metallopeptidase 1 (MMP1) Biomarker Activity (AID 2283064); settings: primary human foreskin fibroblasts; actives raise or lower the signal
Method in brief: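 hDFCGF primary fibroblasts (human foreskin); chemical added; 24 h; MMP1 by ELISA; bidirectional fit vs DMSO.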

[5] = read-out: Vascular cell adhesion molecule 1 (VCAM1), VCAM1 (gene 7412); test: BSK_hDFCGF_VCAM1: BioMAP Diversity Plus: hDFCGF Assay for Vascular cell adhesion molecule 1 (VCAM1) Biomarker Activity (AID 2283065); settings: primary human foreskin fibroblasts; actives raise or lower the signal;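 for AC50: VCAM-1 protein level quantified by ELISA after 24 h chemical exposure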
Method in brief: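 Measured after 24 h chemical treatment of primary human skin fibroblasts, VCAM-1 was detected by ELISA and concentration-response analysed in both directions versus DMSO vehicle.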

[6] = read-out: Plasminogen activator inhibitor-1 (PAI1), SERPINE1 (gene 5054); test: BSK_hDFCGF_PAI1: BioMAP Diversity Plus: hDFCGF Assay for Plasminogen activator inhibitor-1 (PAI1) Biomarker Activity (AID 2283066); settings: primary human foreskin fibroblasts; actives raise or lower the signal
Method in brief: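 Primary dermal fibroblasts (human foreskin), hDFCGF system; compound 24 h; PAI-1 by ELISA; bidirectional fit vs DMSO control.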

[7] = read-out: Intercellular Adhesion Molecule 1 (ICAM1), ICAM1 (gene 3383); test: BSK_KF3CT_ICAM1: BioMAP Diversity Plus: KF3CT Assay for Intercellular Adhesion Molecule 1 (ICAM1) Biomarker Activity (AID 2283067); settings: primary human keratinocytes with fibroblasts; actives raise or lower the signal
Method in brief: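 Bidirectional curve fitting against a DMSO baseline was applied to ICAM-1 ELISA signal from primary human skin co-cultures harvested 24 h after treatment, with SRB staining of parallel wells for overt cytotoxicity.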

[8] = read-out: Interferon-gamma inducible Protein 10 (IP10), CXCL10 (gene 3627); test: BSK_KF3CT_IP10: BioMAP Diversity Plus: KF3CT Assay for Interferon-gamma inducible Protein 10 (IP10) Biomarker Activity (AID 2283068); settings: primary human keratinocytes with fibroblasts; actives raise or lower the signal
Method in brief: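 ELISA read-out of IP-10 after 24 h chemical dosing of human skin primary co-culture (keratinocytes, foreskin fibroblasts). Gain or loss of signal relative to DMSO, bidirectional curve fit.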

[9] = BSK_KF3CT_SRB: Viability Assessment in the BioMAP Diversity Plus: KF3CT Assay (AID 2283069); settings: primary human keratinocytes with fibroblasts;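 note: total protein by sulforhodamine B staining as a cytotoxicity measure; read 24 h after compound addition; fitted for both signal gain and loss against DMSO baseline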
Method in brief: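 Keratinocytes co-cultured with foreskin fibroblasts (human primary); chemical added, 24 h; fix 10% TCA, stain 0.1% SRB, A560. Bidirectional fit vs DMSO.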

[10] = read-out: Interleukin-1 alpha (IL1a), IL1A (gene 3552); test: BSK_KF3CT_IL1a: BioMAP Diversity Plus: KF3CT Assay for Interleukin-1 alpha (IL1a) Biomarker Activity (AID 2283070); settings: primary human keratinocytes with fibroblasts; actives raise or lower the signal
Method in brief: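 Chemicals were dosed onto co-cultured human keratinocytes and foreskin fibroblasts, IL-1a was quantified by ELISA at 24 h, and activity was fitted in both directions relative to DMSO controls.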

[11] = read-out: TIMP metallopeptidase inhibitor 2 (TIMP2), TIMP2 (gene 7077); test: BSK_KF3CT_TIMP2: BioMAP Diversity Plus: KF3CT Assay for TIMP metallopeptidase inhibitor 2 (TIMP2) Biomarker Activity (AID 2283071); settings: primary human keratinocytes with fibroblasts; actives raise or lower the signal
Method in brief: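 Cells: human keratinocytes co-cultured with foreskin fibroblasts. Treat with chemical, 24 h. Measure TIMP-2 by ELISA; fit curves bidirectionally vs DMSO baseline.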

[12] = read-out: Transforming growth factor beta 1 (TGFb1), TGFB1 (gene 7040); test: BSK_KF3CT_TGFb1: BioMAP Diversity Plus: KF3CT Assay for Transforming growth factor beta 1 (TGFb1) Biomarker Activity (AID 2283072); settings: primary human keratinocytes with fibroblasts; actives raise or lower the signal
Method in brief: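 Primary human skin cells (keratinocytes, foreskin fibroblasts) were co-cultured, exposed to test chemical and sampled at 24 h. TGF-b1 levels were measured by ELISA and fitted bidirectionally relative to DMSO.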

[13] = read-out: C-C motif chemokine 2 (Homo sapiens) (UniProt P13500); test: BSK_KF3CT_MCP1: BioMAP Diversity Plus: KF3CT Assay for Monocyte Chemoattractant Protein 1 (MCP1/CCL2) Biomarker Activity (AID 2283073); settings: primary human keratinocytes with fibroblasts; actives raise or lower the signal
Method in brief: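 Biomarker MCP-1 is measured by ELISA in primary human keratinocytes co-cultured with foreskin fibroblasts, 24 h after chemical treatment; DMSO serves as the negative control and activity baseline.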

[14] = read-out: Matrix Metallopeptidase 9 (MMP9), MMP9 (gene 4318); test: BSK_KF3CT_MMP9: BioMAP Diversity Plus: KF3CT Assay for Matrix Metallopeptidase 9 (MMP9) Biomarker Activity (AID 2283074); settings: primary human keratinocytes with fibroblasts; actives raise or lower the signal;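 for AC50: MMP9 protein level quantified by ELISA in the co-culture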
Method in brief: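 Human keratinocyte/foreskin fibroblast co-culture; compound added; 24 h; MMP-9 by ELISA; bidirectional fit vs DMSO baseline.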

[15] = read-out: urokinase plasminogen activator (uPA), PLAU (gene 5328); test: BSK_KF3CT_uPA: BioMAP Diversity Plus: KF3CT Assay for urokinase plasminogen activator (uPA) Biomarker Activity (AID 2283075); settings: primary human keratinocytes with fibroblasts; actives raise or lower the signal
Method in brief: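 ELISA readout of uPA, analyzed for signal gain or loss relative to DMSO, from a human primary keratinocyte–foreskin fibroblast co-culture measured 24 h after chemical treatment.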

CD40, CD40 (gene 958) = test: BSK_LPS_CD40: BioMAP Diversity Plus: LPS Assay for CD40 Biomarker Activity (AID 2283076); settings: primary human HUVEC with PBMC; actives raise or lower the signal
Method in brief: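 Using a multiplexed primary human co-culture (umbilical vein endothelium plus PBMC), CD40 was read by ELISA 24 h after dosing, with cytotoxicity tracked by sulforhodamine B staining of parallel cultures and activity fitted bidirectionally versus DMSO.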

[16] = read-out: E-selectin (Homo sapiens) (UniProt P16581); test: BSK_LPS_Eselectin: BioMAP Diversity Plus: LPS Assay for Eselectin Biomarker Activity (AID 2283077); settings: primary human HUVEC with PBMC; actives raise or lower the signal
Method in brief: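 Dose chemical onto LPS-driven HUVEC/PBMC co-culture; after 24 h, run ELISA for E-selectin; fit up- and down-going responses relative to DMSO control.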

[17] = BSK_LPS_SRB: Viability Assessment in the BioMAP Diversity Plus: LPS Assay (AID 2283079); settings: primary human HUVEC with PBMC;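 note: total protein by sulforhodamine B absorbance as a cytotoxicity measure; measured one day after compound addition; fitted in both directions against DMSO so loss or gain of signal counts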
Method in brief: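 Cytotoxicity endpoint in human endothelial–PBMC co-culture: 24 h exposure, then SRB (0.1%) staining, 560 nm read.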

[18] = read-out: Interleukin-1 alpha (IL1a), IL1A (gene 3552); test: BSK_LPS_IL1a: BioMAP Diversity Plus: LPS Assay for Interleukin-1 alpha (IL1a) Biomarker Activity (AID 2283080); settings: primary human HUVEC with PBMC; actives raise or lower the signal
Method in brief: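 Primary human HUVEC and PBMC co-culture stimulated with LPS is dosed and harvested at 24 h. Both increases and decreases in ELISA-measured IL-1a are scored relative to DMSO.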

[19] = read-out: Interleukin-8 (IL8), CXCL8 (gene 3576); test: BSK_LPS_IL8: BioMAP Diversity Plus: LPS Assay for Interleukin-8 (IL8) Biomarker Activity (AID 2283078); settings: primary human HUVEC with PBMC; actives raise or lower the signal
Method in brief: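 In this LPS system, chemical-treated human umbilical vein endothelium/PBMC co-cultures were harvested at 24 h for IL-8 ELISA.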

Measured: AC50

E-selectin (Homo sapiens), sequence (P16581 whole entry, looked up): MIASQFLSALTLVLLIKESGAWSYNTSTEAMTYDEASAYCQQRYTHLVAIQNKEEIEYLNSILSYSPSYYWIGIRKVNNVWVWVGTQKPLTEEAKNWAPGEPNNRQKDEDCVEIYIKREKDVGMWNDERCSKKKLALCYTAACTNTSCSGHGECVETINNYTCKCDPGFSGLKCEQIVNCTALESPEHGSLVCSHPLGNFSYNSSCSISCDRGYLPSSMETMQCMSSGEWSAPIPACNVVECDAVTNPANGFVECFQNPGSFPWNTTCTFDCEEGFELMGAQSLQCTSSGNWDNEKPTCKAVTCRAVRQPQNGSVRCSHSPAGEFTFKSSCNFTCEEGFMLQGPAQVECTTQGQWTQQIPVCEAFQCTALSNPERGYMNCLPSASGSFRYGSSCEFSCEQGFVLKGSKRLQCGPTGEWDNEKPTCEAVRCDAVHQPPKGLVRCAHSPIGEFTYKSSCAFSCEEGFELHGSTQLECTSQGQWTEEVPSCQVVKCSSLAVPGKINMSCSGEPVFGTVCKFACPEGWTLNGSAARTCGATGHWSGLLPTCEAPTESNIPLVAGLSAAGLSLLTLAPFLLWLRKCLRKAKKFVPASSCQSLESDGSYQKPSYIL

CN1C(=O)CC[C@H]1c1cccnc1
not listed: [19]
inactive: all other assays above

CCCCCCCCCC(=O)O
not listed: [19]
inactive: all other assays above

O=C(O)Cc1cc(I)c(Oc2ccc(O)c(I)c2)c(I)c1
active: [1] 20.2 µM | [4] 19.4 µM | [6] 10.4 µM | [8] 26.8 µM | [9] 25.5 µM | [12] 29.9 µM | [14] 20 µM
not listed: [17] | [19]
inactive: all other assays above

CCCCCCCCOc1ccc(C(=O)c2ccccc2)c(O)c1
active: CD40, CD40 (gene 958) 25.3 µM
not listed: [17]
inactive: all other assays above

COc1cc(C(=O)NC2CCN(C)CC2)ccc1Nc1ncc2c(n1)N(C1CCCC1)CC(F)(F)C(=O)N2C
active: [1] 16 µM | [3] 6.25 µM | [4] 18.6 µM | [5] 2.79 µM | [6] 12.2 µM | [7] 18.6 µM | [8] 32.3 µM | [9] 30.8 µM | [10] 7.74 µM | [11] 28.9 µM | [12] 29.8 µM | [13] 5.37 µM | [14] 18.6 µM | [15] 27.1 µM | CD40, CD40 (gene 958) 10.1 µM | [16] 22.6 µM | [19] 18.6 µM | [17] 8.37 µM | [18] 6.03 µM
inactive: [2]

O=C=NCCCCCCN=C=O
not listed: [11] | [17]
inactive: all other assays above
